{
  "source": "PubChem BioAssay (NCATS)",
  "note": "Where “and” joins values, the source holds several entries; their conditions need not be identical. Equal values may be shown once. Results filed as inconclusive are left out. Calls of active or inactive are those of the source. The call rests on the fitted dose curve. Potency means the concentration at half of the fitted maximal effect.",
  "data": [
    {"assay": "Primary qHTS to identify inhibitors of SARS-CoV-2 cell entry (AID 1645846); further: nearly all actives have a fitted effect of over 45% in size", "settings": "SARS-CoV-2 pseudovirus cell entry assay, luminescence; activity change, negative = inhibition: at 57.1 µM (top of the series) unless noted; series mostly up to 57.1 µM", "summary_of_the_method": "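Inhibition of spike-mediated entry was scored in human ACE2-transfected Expi293F cells. Particles were MLV-pseudotyped with Wuhan-Hu-1 S carrying a 19-aa C-terminal deletion; signal was luciferase after two days, scaled between spike PP and fusion-protein-free PP.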", "values": [
      {"smiles": "CCCCOCCOC(=O)c1cccnc1", "outcome": "inactive"},
      {"smiles": "COc1cc2c3cc1Oc1cc(ccc1O)C[C@@H]1c4c(cc(OC)c(O)c4Oc4ccc(cc4)C[C@@H]3N(C)CC2)CC[N+]1(C)C", "outcome": "inactive"},
      {"smiles": "CC(C)(C)CC(C)(C)c1ccc(OCCOCC[N+](C)(C)Cc2ccccc2)cc1", "Potency": "20 µM (active)"},
      {"smiles": "COc1cc(NS(C)(=O)=O)ccc1Nc1c2ccccc2nc2ccccc12", "Potency": "1 µM (active) and 708 nM (active)"},
      {"smiles": "CC(C(=O)O)c1ccc(/C=C2\\CCCCC2=O)cc1", "note": "(centres undefined)", "outcome": "inactive"},
      {"smiles": "NC1CCN(c2nc3c(cc2F)c(=O)c(C(=O)O)cn3-c2ccc(F)cc2F)C1", "note": "(centres undefined)", "outcome": "inactive"},
      {"smiles": "OC[C@H]1O[C@@H](n2cnc3c2NC=NC[C@H]3O)C[C@@H]1O", "activity change, negative = inhibition": "-15% and -28%"},
      {"smiles": "Cc1cc(OI)c(C(C)C)cc1-c1cc(C(C)C)c(OI)cc1C", "outcome": "inactive"},
      {"smiles": "CCOc1ccc(NS(=O)(=O)c2ccc(N)cc2)nn1", "activity change, negative = inhibition": "-12.4%"},
      {"smiles": "Nc1nc(-c2ccccc2)c(Br)c(=O)[nH]1", "outcome": "inactive"},
      {"smiles": "CC(=O)N1CCN(c2ccc(OC[C@H]3CO[C@](Cn4ccnc4)(c4ccc(Cl)cc4Cl)O3)cc2)CC1", "Potency": "15.8 µM (active)"},
      {"smiles": "CCCc1nc(C(C)(C)O)c(C(=O)OCc2oc(=O)oc2C)n1Cc1ccc(-c2ccccc2-c2nn[nH]n2)cc1", "activity change, negative = inhibition": "-0.861%"},
      {"smiles": "CC1CCN(CCCC(=O)c2ccc(F)cc2)CC1", "activity change, negative = inhibition": "-25%"},
      {"smiles": "C[C@@H](O)[C@H]1C(=O)N2C(C(=O)O)=C(SCCN=CN)C[C@H]12", "outcome": "inactive"},
      {"smiles": "O=C(O)c1ccccc1S", "outcome": "inactive"},
      {"smiles": "CC(CCc1ccccc1)NCC(O)c1ccc(O)c(C(N)=O)c1", "note": "(centres undefined)", "activity change, negative = inhibition": "-28.2%"},
      {"smiles": "COc1ccc(-c2cc(=O)c3c(O)cc(O[C@@H]4O[C@H](CO[C@@H]5O[C@@H](C)[C@H](O)[C@@H](O)[C@H]5O)[C@@H](O)[C@H](O)[C@H]4O)cc3o2)cc1O", "outcome": "inactive"},
      {"smiles": "C[C@@H](CN1CC(=O)NC(=O)C1)N1CC(=O)NC(=O)C1", "outcome": "inactive", "activity change, negative = inhibition": "-20%"},
      {"smiles": "O=C(O)C(S)C(S)C(=O)O", "note": "(centres undefined)", "outcome": "inactive"},
      {"smiles": "C#CCN[C@@H]1CCc2ccccc21", "outcome": "inactive", "activity change, negative = inhibition": "-2.27%"},
      {"smiles": "CC(=O)Oc1cc(C(C)C)c(OCCN(C)C)cc1C", "outcome": "inactive"},
      {"smiles": "CC(CCc1ccc(O)cc1)NCCc1ccc(O)c(O)c1", "note": "(centres undefined)", "activity change, negative = inhibition": "-37.3%"},
      {"smiles": "CC(=O)S[C@@H]1CC2=CC(=O)CC[C@]2(C)[C@H]2CC[C@@]3(C)[C@@H](CC[C@@]34CCC(=O)O4)[C@H]12", "activity change, negative = inhibition": "-11%"},
      {"smiles": "CCCc1c2oc(C(=O)O)cc(=O)c2cc2c(=O)cc(C(=O)O)n(CC)c12", "activity change, negative = inhibition": "-16.5%"},
      {"smiles": "CN1C[C@@H]2C[C@H]1CN2c1cc2c(cc1F)c(=O)c(C(=O)O)cn2C1CC1", "activity change, negative = inhibition": "-27.1% [at 27.1 µM]"},
      {"smiles": "CCCCCCCCCCCCCCCC(=O)OCCC1CCN(CCCN2c3ccccc3Sc3ccc(S(=O)(=O)N(C)C)cc32)CC1", "activity change, negative = inhibition": "-4.81%"},
      {"smiles": "CCCCN(CCCC)CCCOC(=O)c1ccc(N)cc1", "activity change, negative = inhibition": "-17.6%"},
      {"smiles": "CCCCCCCC(=O)OCC(COC(=O)CCCCCCC)OC(=O)CCCCCCC", "outcome": "inactive"},
      {"smiles": "Nc1nc2ccc(OC(F)(F)F)cc2s1", "outcome": "inactive"},
      {"smiles": "CC(CN(C)C)C(C)(O)Cc1ccc(Cl)cc1", "note": "(centres undefined)", "activity change, negative = inhibition": "0.771%"},
      {"smiles": "CCOC(=O)O[C@]1(C(=O)OCCl)CC[C@H]2[C@@H]3CCC4=CC(=O)C=C[C@]4(C)[C@H]3[C@@H](O)C[C@@]21C", "outcome": "inactive"},
      {"smiles": "O=C(O)CCCC[C@@H]1SC[C@@H]2NC(=O)N[C@@H]21", "outcome": "inactive"},
      {"smiles": "O=[N+]([O-])c1cncn1CCN1CCOCC1", "activity change, negative = inhibition": "-6.13%"},
      {"smiles": "CCOC(=O)Oc1ccc(CCNC(=O)[C@H](CCSC)NC(C)=O)cc1OC(=O)OCC", "outcome": "inactive"},
      {"smiles": "Cc1ncc(CO)c(CO)c1O", "activity change, negative = inhibition": "-1.83%"},
      {"smiles": "C#CCC(Cc1cnc2nc(N)nc(N)c2n1)c1ccc(C(=O)N[C@@H](CCC(=O)O)C(=O)O)cc1", "note": "(some centres undefined)", "activity change, negative = inhibition": "-93.7%"},
      {"smiles": "CCOC(=O)C1=C(C)NC(C)=C(C(=O)OC)C1c1cccc([N+](=O)[O-])c1", "note": "(centres undefined)", "outcome": "inactive"}
    ]}
  ]
}
